Laboratory results published in the supplement of paper PMC12645437, “Orthogonal IMiD-Degron Pairs Induce Selective Protein Degradation in Cells” (ACS Chemical Biology, 2025).
In all, about 8,300 sequences were measured (“log2 fold change of degron read counts, EGFP-low vs EGFP+ sorted cells (limma voom), compound-induced degradation”: median about -1.1, highest 2% from about 3.2 on). The list comes from a sample in which the highest values are over-represented; it also holds similar and randomly drawn sequences.

T1: CRBN, Q96SW2
T1 chain: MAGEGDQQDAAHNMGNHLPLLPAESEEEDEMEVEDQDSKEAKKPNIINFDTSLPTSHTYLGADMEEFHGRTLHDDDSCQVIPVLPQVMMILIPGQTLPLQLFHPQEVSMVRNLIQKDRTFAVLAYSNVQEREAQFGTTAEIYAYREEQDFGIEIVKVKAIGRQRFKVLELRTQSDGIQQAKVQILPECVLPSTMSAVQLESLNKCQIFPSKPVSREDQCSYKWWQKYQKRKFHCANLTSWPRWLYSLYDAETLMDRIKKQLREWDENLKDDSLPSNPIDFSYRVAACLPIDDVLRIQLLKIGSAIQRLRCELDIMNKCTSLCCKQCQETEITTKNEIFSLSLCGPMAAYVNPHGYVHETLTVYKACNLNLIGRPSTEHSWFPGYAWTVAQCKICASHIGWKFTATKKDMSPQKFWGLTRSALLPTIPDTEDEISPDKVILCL


Biological target: T1, CRBN, Q96SW2
Test: log2 fold change of degron read counts, EGFP-low vs EGFP+ sorted cells (limma voom), compound-induced degradation; higher = more compound-induced degradation of the degron-EGFP fusion; degrons are variants of IKZF1/3 zinc finger 2; compound dose not given here
Details: Jurkat, 18 h
[1] = compound: compound 19 (5-tert-butyl-thalidomide)
[2] = compound: compound 22 (5-morpholino-thalidomide)
[3] = compound: compound 33 (diphenyl IMiD analogue)
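Further: pooled lentiviral library of zinc finger degron-EGFP fusions in mCherry-positive Jurkat cells, FACS-sorted after compound exposure, with degron abundance counted by next-generation sequencing.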

| Sequence | log2 fold change of degron read counts [1] | log2 fold change of degron read counts [2] | log2 fold change of degron read counts [3] | log2 fold change of degron read counts (compound: thalidomide) |
| --- | --- | --- | --- | --- |
| FECEICGALFTQKGNLLRHIKL [46F_47E_49E_50I_52G_53A_54L_55F_67L_, Q9UKT9] | -2.06 | -1.77 | 0.784 | 1.34 |
| FCCEICGAFFTQKGNLLRHIKL [46F_47C_49E_50I_52G_53A_54F_55F_67L_, Q9UKT9] | 0.678 | -0.0744 | 1.4 | -0.2 |
| FFCEICGARFTQKGNLLRHIKL [46F_47F_49E_50I_52G_53A_54R_55F_67L_, Q9UKT9] | 3.53 | 3.66 | 1.66 | 1.89 |
| FTCEICGARFTQKGNLLRHIKL [46F_47T_49E_50I_52G_53A_54R_55F_67L_, Q9UKT9] | 1.84 | 3.12 | 1.85 | 3.23 |
| FECEICGARFTQKGNLLRHIKL [46F_47E_49E_50I_52G_53A_54R_55F_67L_, Q9UKT9] | 1.13 | -0.528 | 1.59 | 3.55 |
| FACEICGAFFTQKGNLLRHIKL [46F_47A_49E_50I_52G_53A_54F_55F_67L_, Q9UKT9] | 2.61 | 0.556 | -0.131 | -0.84 |
| FYCEICGAFFTQKGNLLRHIKL [46F_47Y_49E_50I_52G_53A_54F_55F_67L_, Q9UKT9] | 3.38 | 3.27 | 2.4 | -0.228 |
| FWCEICGARFTQKGNLLRHIKL [46F_47W_49E_50I_52G_53A_54R_55F_67L_, Q9UKT9] | 3.43 | 3.51 | 1.48 | 1.46 |
| FWCEICGALFTQKGNLLRHIKL [46F_47W_49E_50I_52G_53A_54L_55F_67L_, Q9UKT9] | 2.93 | 2.99 | 2.06 | -0.0847 |
| FHCPICGHSFTQKGNLLRHIKL [46F_47H_49P_50I_52G_53H_54S_55F_67L_, Q9UKT9] | -2.13 | -1.94 | -1.36 | -2.32 |
| FDCNQCGRHFTQKGNLLRHIKL [46F_47D_49N_50Q_52G_53R_54H_55F_67L_, Q9UKT9] | -2.61 | -2.91 | -2.55 | -2.64 |
| FFCEQCGAIFTQKGNLLRHIKL [46F_47F_49E_50Q_52G_53A_54I_55F_67L_, Q9UKT9] | -0.0994 | 0.676 | -1.15 | -1.09 |
| LGCNQCGFSCTQKGNLLRHIKL [46L_47G_49N_50Q_52G_53F_54S_55C_67L_, Q9UKT9] | -1.87 | -2.27 | -1.97 | -1.71 |
| FHCNQCGHDFTQKGNLLRHIKL [46F_47H_49N_50Q_52G_53H_54D_55F_67L_, Q9UKT9] | -2.36 | -2.92 | -3.64 | -3.18 |
| FRCPICGRKFTQKGNLLRHIKL [46F_47R_49P_50I_52G_53R_54K_55F_67L_, Q9UKT9] | -1.49 | -0.504 | 0.233 | 0.803 |
